The sequences below were run against SNRNP70 (assay: pooled miR-30 sensor sort-seq; sequence = guide strand). Settings: shRNA.
In the case of AATCTTCTTGCCATCTGCGTGT, the sensor-assay potency score (higher = more potent) is reported as -0.116.
With TACACCTCAAACTCTCTCCGGA the sensor-assay potency score (higher = more potent) was 0.28.
TCGCTCGTGTTCGTACTCGATG gave a sensor-assay potency score (higher = more potent) of -1.13.

The sequences below were run against SNRPD1 in the same assay as above. Settings: shRNA.
TAGATTTCACCTTAGGTTCAAC was tested, and the sensor-assay potency score (higher = more potent) was -0.589.
TCATGCTGACATCCACACCTGT showed a sensor-assay potency score (higher = more potent) of -0.408.
Work on TATCCAGAGGTAAACTGTCTGG yielded a sensor-assay potency score (higher = more potent) of -1.01.
TCAACATCCACAAGTAGTGTAT showed a sensor-assay potency score (higher = more potent) of -0.261.
TCTTCCTGCAACAGCTTCCCTT showed a sensor-assay potency score (higher = more potent) of -1.09.
In the case of TTCTCTGTTCTTCAGGGTCATT, the sensor-assay potency score (higher = more potent) is reported as -1.71.
Sequence TGTGATTGTTCCATGGACCTGT has a sensor-assay potency score (higher = more potent) of 1.16.
Sequence TTAAGATGTGTATTCATGCTGA has a sensor-assay potency score (higher = more potent) of -0.136.
TAGAATAAAATACCGAATGTTA showed a sensor-assay potency score (higher = more potent) of -0.767.
TTCAACATCCACAAGTAGTGTA gave a sensor-assay potency score (higher = more potent) of 0.419.
For TCTGGTAGAATAAAATACCGAA, the sensor-assay potency score (higher = more potent) was 0.138.
TACAGGTTCTCTGTTCTTCAGG was tested, and the sensor-assay potency score (higher = more potent) was -0.643.

— the OligoGym collection
Note: reference of the scale not given here.
